Compound activity from PubChem.
Marburg entry inh = qHTS for inhibitors of binding or entry into cells for Marburg Virus; 300,000 compounds, 1.8% hits; Marburg virus pseudotyped entry inhibition, cell reporter; Potency, µM (titrated, usually from 37.8 µM), actives largely listed as inhibitors; calls by dose curve; tested in HEK293 cells
HCMV inh = qHTS Assay for inhibitors of the human cytomegalovirus (HCMV). HFF cells, HCMV-luciferase reporter, 72 h; active compounds read low. activity change, negative = inhibition, % at 57.5 µM. 410,000 compounds, 4.5% hits; in the data active means activity change below about -60%; inconclusive means no clear call, values can overlap the other calls; inactive means above about -39%
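Human foreskin fibroblasts infected with luciferase-reporter HCMV at MOI 1 PFU/cell, compounds at two doses. Luciferase measured 72 h post infection; normalized to buffer-only basal and Salinomycin (10uM) controls.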
FMDV inh = High Throughput Screening for Foot and Mouth Disease Virus Antivirals | AID 1159524, 2015 | Potency, µM (series often up to 57.9 µM), most hits filed as inhibitors | 410,000 compounds, 1.2% hits | FMDV antiviral cell-based qHTS; calls by dose curve; tested in HEK293T cells; further: read-out not given here; nearly all actives have a fitted effect of over 45% in size
LASV entry inh = qHTS for Inhibitors of binding or entry into cells for Lassa Virus | Lassa virus pseudotype entry inhibition, cell reporter | Potency, µM (top dose mostly 37.9 µM), most hits filed as inhibitors | 300,000 compounds, 1.2% hits | AID 540256, 2011; calls by dose curve; tested in HEK293 cells; further: nearly all actives have a fitted effect of over 50% in size
HCV inh = qHTS Assay for Inhibitors of Hepatitis C Virus (HCV) | Huh7.5.1 HCVcc-Cre infection, luciferase reporter, 44 h | Potency, µM (series often up to 41.8 µM), hits mostly inhibitors | 340,000 compounds, 3.4% hits | AID 651820, 2012; active means well fitted inhibition curve with a large enough effect; inconclusive means small, poorly fitted or top-dose-only effect, or another doubt; inactive means no such curve, though single readings can be large or run the other way
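1,000 cells/well; 4 h culture; + compound; + HCVcc-Cre (~0.5 moi); 44 h; luciferase substrate, RT 15 min; read 15 sec.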
A number is an active result; . = inactive; ? = inconclusive; / = no result shown; + = active, no number; [ ] = remark or other dose. Rows were chosen to be rich in hits. Some 7.9% of all compounds tested hit in one or more screens of this group.

SMILES	Marburg entry inh	HCMV inh	FMDV inh	LASV entry inh	HCV inh
COC(=O)c1c(NC(NC(C)=O)C(Cl)(Cl)Cl)sc2c1CCCC2 (stereo unspecified)	?	.	35.5µM	.	11.2µM
COc1cccc(C(=O)Nc2c(C(=O)N3CCN(c4ccc(F)cc4)CC3)oc3ccccc23)c1	/	.	.	.	/
C[C@@H]1C(=O)N(C)C(=O)c2nc[nH]c21	.	/	/	/	/
O=C(Nc1ccc([N+](=O)[O-])cc1)Nc1ccon1	?	-86	.	.	.
Cc1ccc(C(NC(=O)C2CCN(Cc3ccc(Cl)c(Cl)c3)CC2)c2ccccn2)cc1 (stereo unspecified)	/	.	.	/	/
CC(C)[C@@H](C(=O)N[C@@H](Cc1ccccc1)C(=O)O)N1C(=O)N2CCc3c([nH]c4ccccc34)[C@@]2(C)C1=O	/	.	.	/	.
Cc1cccc(C)c1-n1nnnc1C1(C)CCC(=O)N1c1ccc(N2CCOCC2)cc1 (stereo unspecified)	/	.	.	/	/
Cc1nc2ccc3nc(NC(=O)C4COc5ccccc5O4)sc3c2s1 (stereo unspecified)	/	.	.	/	.
CCCn1c(=N)n(CC(O)COc2cccc(C)c2)c2ccccc21 (stereo unspecified)	8.2µM	.	?	.	?
Cc1ccc2nc(-c3ccccc3)cn2c1	0.45µM	-66	1.8µM	0.32µM	.
Cc1cccc(C(=O)N2CCn3c(nnc3C(=O)NC(C)C)C2)c1C	/	.	/	/	/
Cc1cc(C)n(/C(=C\N(C)C)C(=O)c2ccc(Cl)cc2)n1	.	-61	.	.	.
O=C(COC(=O)Cc1cccc(C(F)(F)F)c1)NC1CCS(=O)(=O)C1 (stereo unspecified)	.	.	.	.	.
CC(=O)c1ccc(OCCCC(=O)Nc2ccc(Cl)c(S(=O)(=O)N3CCOCC3)c2)cc1	/	-79.3	15.8µM	/	2.51µM
CCC(C)(C)c1ccc(OCCCC[n+]2cccc(C)c2C)c(C(C)(C)CC)c1	/	-97	?	/	18µM
CCOc1ccc(-n2c(-c3ccc(OC)cc3)c[n+]3c2CCCCC3)cc1	?	-98.6	?	?	7.94µM
O=C(Nc1ncccn1)c1cccc(F)c1	/	-76	.	/	.
Cc1nc2nc(SCC(=O)NCCCN3CCCC(C)C3)nn2c(C)c1Cc1ccccc1Cl (stereo unspecified)	/	.	.	/	11µM
CCCCNC(=O)c1ccc(N2CCC3(CC2)OCCO3)c([N+](=O)[O-])c1	.	.	.	?	.
CC(C)(C)OC(=O)CNC(=O)c1nc[nH]c1C(=O)NCc1ccc(CNC(=O)OC(C)(C)C)cc1	/	.	?	/	?
CC(CCc1ccccc1)NC(=O)CSc1n[nH]c(-c2ccccc2)n1 (stereo unspecified)	/	.	.	?	/
COc1ccccc1C(=O)NCCn1cc(SCC(=O)Nc2cc(C)on2)c2ccccc21	.	.	.	?	31.6µM
CCOC(=O)c1cnc(SCc2nc(N)nc(Nc3ccccc3)n2)nc1N	.	-82	?	.	?
Cn1c(-c2cccc([N+](=O)[O-])c2)[n+](C)c2ccccc21	/	.	.	/	.
COc1ccc(CNC(=O)CSCc2cnn(-c3ccccc3)c2-n2cccc2)cc1	.	.	?	.	.
SMILES	Marburg entry inh	HCMV inh	FMDV inh	LASV entry inh	HCV inh
CCOC(=O)C(Cc1ccccc1)(Nc1ccccc1OC)C(O)c1ccccc1Br (stereo unspecified)	/	.	/	/	/
Cc1ccc(C)n1C1C(=O)N(Cc2ccc(C(F)(F)F)cc2)c2ccc(F)cc21 (stereo unspecified)	/	.	/	/	/
Cc1cc(C(=O)Nc2ccccc2-c2nc(CNC(=O)c3ccccc3Cl)c(C)o2)c(C)o1	/	/	.	/	/
CN(CC(=O)NCC1CCCCC1)S(=O)(=O)c1ccc(F)cc1	.	-62.5	.	.	.
Cn1c(-c2ccccn2)[n+](C)c2ccccc21	.	.	.	.	.
O=c1oc(-c2ccc(Cl)cc2[N+](=O)[O-])nc2ccccc12	/	.	.	/	/
COc1cc(OC)c(NC(=O)C(c2ccccc2)N2Cc3ccccc3C2=O)cc1Cl (stereo unspecified)	/	?	.	.	/
CC(=O)Nc1cccc(Oc2ncnc3scc(-c4ccc(C(C)C)cc4)c23)c1	2.8µM	?	.	2.5µM	?
Cc1ccc(-c2c[nH]c(=S)n2-c2ccccc2F)cc1	.	-64	.	?	.
Cc1ccc2c(c1)=N/C(=N\c1[nH]c(O)c3ccccc13)N=2	/	.	.	/	/
COc1cccc(-c2nc(Oc3cc(C)cc(C)c3)c3ccccc3n2)c1O	/	/	/	/	.
Cc1ccc(S(=O)(=O)CC(CN2CCCCC2)N2CCCCC2)cc1 (stereo unspecified)	.	-99	28µM	.	16µM
COc1ccc(Nc2sc(C(=O)c3ccccc3)c(N)c2C(=O)Nc2cc(C)ccc2C)c(OC)c1	/	-74	.	.	/
C=CCn1c(SCC(=O)N(CC)C2CCS(=O)(=O)C2)nc2scc(-c3ccccc3)c2c1=O (stereo unspecified)	?	.	.	.	.
CC(C)CC(=O)Nc1cccc(NC(=O)CC(C)C)n1	?	.	.	.	?
COc1ccc(NC2C(c3ccc(OC)cc3)=Nc3ccccc3-n3nnnc32)cc1 (stereo unspecified)	/	.	/	/	/
Cc1ccc(S(=O)(=O)NCC(c2ccco2)N2CCc3ccccc3C2)cc1 (stereo unspecified)	?	.	.	.	.
Cc1cc(C(=O)COc2cccnc2[N+](=O)[O-])c(C)n1-c1ccccc1	?	-98.8	.	4.61µM	.
COc1ccc(NC(=O)c2c(Nc3ccccc3)sc(C(=O)c3ccc(F)cc3)c2N)cc1	6.3µM	-83	?	13µM	6.3µM
Cn1c(C2CCC2)nc2cc(C(=O)N3CCOc4ccccc4C3)cc(NC(=O)C3CCCO3)c21 (stereo unspecified)	/	/	.	/	/
COc1cccc([C@@H]2Oc3ccc(OC)cc3[C@H](O)[C@H]2O)c1	.	/	/	/	/
O=C(NCCCn1ccnc1)c1ccc(N2CCCCCC2)c([N+](=O)[O-])c1	?	-60.9	.	?	.
CCOc1ccc2nc3c(cc2c1)CN(CCOC)C(=NCCOC)S3	?	-61	.	?	.
CCOC(=O)[C@@H]1[C@H]2COc3ccccc3[C@@H]2N2C(=O)N(c3ccccc3)C(=O)[C@]12C	/	.	.	/	.
CCCCN(CC)C(=S)Nc1ccc2nc(N3CCN(C)CC3)cc(C)c2c1	/	-72	.	/	?
Cc1ccc2c(c1)c1nc3ccccc3nc1n2CCN1CCOCC1	.	.	.	?	13µM
COc1ccc(N2Cc3ccccc3C2=NC(=O)c2cncc(Br)c2)cc1	.	-81.4	.	.	.
CC(C)(C)OC(=O)N(CCc1ccccc1)Cc1ccccc1OCc1cccc(NC(=O)C2CCCC2)c1	/	.	.	/	.
CCC(=O)NC(c1cc(Cl)c2cccnc2c1O)C(C)C (stereo unspecified)	/	-96	.	/	/
